Data reported in the supplement of paper PMC6555819.

Assays:
Assay in all cases: PBM binding z-score (relative to random genomic background probes); higher = stronger binding; sequences stand for … in GC…GCGATTGACAGCGTAGAATGAAGG
[1] = system: FXR:RXRa (NR concentration 270 nM, RXRa partner concentration 90 nM)
How it was run: (§1)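 Scanned fluorescence from custom Agilent 4×180K protein-binding microarrays was regression-normalized. Binding z-scores use random background probes as reference. Ligand-free nuclear receptor dimers were incubated on the arrays for 1 h and detected with antibodies against each partner (one per run).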

[2] = system: LXRa:RXRa (NR concentration 270 nM, RXRa partner concentration 90 nM)
How it was run: as §1

[3] = system: LXRa homodimer (NR concentration 270 nM)
How it was run: as §1

[4] = system: LXRb:RXRa (NR concentration 270 nM, RXRa partner concentration 90 nM)
How it was run: as §1

[5] = system: LXRb homodimer (NR concentration 270 nM)
How it was run: as §1

[6] = system: PPARa:RXRa (NR concentration 270 nM, RXRa partner concentration 90 nM)
How it was run: as §1

[7] = system: PPARg:RXRa (NR concentration 180 nM, RXRa partner concentration 90 nM)
How it was run: as §1

[8] = system: PPARg:RXRa 270nM:90nM, anti-RXR (NR concentration 270 nM, RXRa partner concentration 90 nM)
How it was run: as §1

[9] = system: PPARg:RXRa 30nM:10nM, anti-RXR (NR concentration 30 nM, RXRa partner concentration 10 nM)
How it was run: as §1

[10] = system: PPARg:RXRa 90nM:30nM, anti-RXR (NR concentration 90 nM, RXRa partner concentration 30 nM)
How it was run: as §1

[11] = system: PPARg:RXRa DBDmut IVT, anti-RXR (DBD mutation: RXRa K156A/R161A, NR concentration 270 nM, RXRa partner concentration 90 nM)
How it was run: as §1

[12] = system: PPARg:RXRa IVT, anti-PPARg (NR concentration 270 nM, RXRa partner concentration 90 nM)
How it was run: as §1

[13] = system: PPARg DBDmut:RXRa IVT, anti-PPARg (DBD mutation: PPARg1 K132A/R137A, NR concentration 270 nM, RXRa partner concentration 90 nM)
How it was run: as §1

[14] = system: PPARg DBDmut IVT, anti-PPARg (DBD mutation: PPARg1 K132A/R137A, NR concentration 270 nM)
How it was run: as §1

[15] = system: PPARg homodimer (NR concentration 180 nM)
How it was run: as §1

[16] = system: PXR:RXRa (NR concentration 270 nM, RXRa partner concentration 90 nM)
How it was run: as §1

[17] = system: PXR homodimer (NR concentration 270 nM)
How it was run: as §1

[18] = system: RARa:RXR (NR concentration 270 nM, RXRa partner concentration 90 nM)
How it was run: as §1

[19] = system: RARa homodimer (NR concentration 270 nM)
How it was run: as §1

[20] = system: RARb:RXRa (NR concentration 270 nM, RXRa partner concentration 90 nM)
How it was run: as §1

| Sequence | PBM binding z-score [1] | PBM binding z-score [2] | PBM binding z-score [3] | PBM binding z-score [4] | PBM binding z-score [5] | PBM binding z-score [6] | PBM binding z-score [7] | PBM binding z-score [8] | PBM binding z-score [9] | PBM binding z-score [10] | PBM binding z-score [11] | PBM binding z-score [12] | PBM binding z-score [13] | PBM binding z-score [14] | PBM binding z-score [15] | PBM binding z-score [16] | PBM binding z-score [17] | PBM binding z-score [18] | PBM binding z-score [19] | PBM binding z-score [20] |
| --- | --- | --- | --- | --- | --- | --- | --- | --- | --- | --- | --- | --- | --- | --- | --- | --- | --- | --- | --- | --- |
| TTACCAAGGTGAGCTGCGGTCGTTGATCCAACTC | 0.391 | 0.351 | -0.281 | -0.0836 | -1.32 | 0.597 | -0.444 | -0.0826 | -0.536 | -0.439 | 0.329 | 1.64 | 0.125 | -0.586 | -0.584 | 1.38 | -0.459 | 0.61 | -0.775 | 1.07 |
| ACTCTTAGTTGAGACGAGGGCAACCGATAGGTTG | 0.56 | -0.132 | -0.317 | 0.037 | -0.519 | 0.348 | 0.499 | -0.0707 | -0.348 | -0.0252 | -0.123 | 0.386 | -0.0171 | 0.118 | -0.417 | 1.34 | -0.122 | 0.668 | -0.22 | 0.939 |
| CATACAGGGTCAGCTAGACCAGAGTAGGGACGGC | 4.47 | 2.92 | -0.0625 | 2.14 | 0.336 | 4.07 | 3.27 | 3.06 | 0.824 | 1.87 | 1.02 | 2.59 | 1.26 | 0.0987 | 1.43 | 2.03 | -0.458 | 3.16 | 0.685 | 4.07 |
| GCCTATAGGTAATACAAGGTGAAAGTCCGATTGT | 2.26 | 2.68 | -0.0258 | 0.783 | -0.465 | 1.28 | 0.667 | 0.826 | 0.0563 | 0.57 | 1.99 | 1.53 | 0.858 | 0.233 | 0.234 | 0.642 | 0.00334 | 0.994 | -0.186 | 0.666 |
| CGTCCAAGGTCAAGTTCAGTGAAAGAGACTCGAA | 8.18 | 5.89 | 2.13 | 4.76 | 2.42 | 5.94 | 5.62 | 5.92 | 2.3 | 4.88 | 2.98 | 3.88 | 1.06 | -0.344 | 3.64 | 5.19 | 3.9 | 5.39 | 2.56 | 5.66 |
| ACTAGCAGGCCAAGTTTGCGTCACTCAAACAAAG | -0.42 | -0.547 | -0.38 | -0.386 | -0.402 | -0.395 | -0.346 | -0.378 | -0.74 | -0.227 | 0.769 | 0.225 | 0.102 | -0.27 | -0.265 | -0.294 | -0.479 | -0.264 | -0.243 | 0.486 |
| GGAACGAGGGCAAGGTGATAGCAGAGTTTGATGG | 0.873 | 0.623 | -0.0759 | 0.183 | -0.496 | 1.74 | 1.76 | 1.89 | 0.199 | 1.19 | 3.43 | 3.26 | -0.452 | -0.737 | 0.922 | 0.851 | 1.06 | 0.793 | 0.23 | 2.78 |
